A short description of experiment [1]: Viability qHTS for spleen associated tyrosine kinase inhibitor (SYKi) naive MV4-11 cells (AID 1963823). Further: nearly all actives have a fitted effect of over 40% in size. In short, it runs like this: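 Viability of MV4-11 AML cells lacking prior SYK inhibitor exposure is scored by CellTiter-Glo luminescence following 72 hr compound incubation at 37 C, 5% CO2, seeded at 500 cells per well.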
(In qHTS, concentration-response curves come from the screen itself.)

A short description of experiment [2]: Viability qHTS for spleen associated tyrosine kinase inhibitor (SYKi) drug resistant MV4-11 cells (AID 1963824). Further: nearly all actives have a fitted effect of over 35% in size. The essentials: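 SYK inhibitor-resistant MV4-11 AML cells, 500 per well, added to predispensed compounds and incubated 72 hr at 37 C, 5% CO2. Viability measured by CellTiter-Glo luminescence after 10 min at room temperature.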
Experiment [3] is described as follows: Quantitative highthroughput screen to assess conditional lethalithy of NOMO1 cells grown in RPMI1640 with untreated serum (RPMI+s) (AID 1963876). Further: nearly all actives have a fitted effect of over 35% in size.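 On Viability: 100% = DMSO wells and 0% = empty wells without cells.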 The essentials: (§1)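 Each medium arm—HPLM with 10% dialyzed FBS, or RPMI1640 with 5 mM glucose and 10% untreated or dialyzed FBS—was screened against an 11-point, 3-fold compound titration for 48 h at 37 °C, with CellTiter-Glo luminescence as endpoint.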

Experiment [4] in a line: Quantitative highthroughput screen to assess conditional lethalithy of NOMO1 cells grown in RPMI1640 with dialyzed fetal bovine serum (RPMI+ds) (AID 1963877). Further: nearly all actives have a fitted effect of over 30% in size.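 On Viability: series mostly up to about 46 µM; 100% = DMSO control wells and 0% = empty wells.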 In short, it runs like this: as §1
Experiment [5] is described as follows: Quantitative highthroughput screen to assess conditional lethalithy of NOMO1 cells grown in Human Plasma-Like Medium with dialyzed fetal bovine serum (HPLM+ds) (AID 1963878). Further: nearly all actives have a fitted effect of over 35% in size.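 On Viability: 100% = DMSO wells and 0% = empty wells on each plate.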 The essentials:
as §1

Experiment [6] is described as follows: Quantitative highthroughput screen to assess conditional lethalithy of P12 Ichikawa cells grown in Human Plasma-Like Medium with dialyzed fetal bovine serum (HPLM+ds) (AID 1963879). Further: nearly all actives have a fitted effect of over 35% in size. On Viability: series mostly up to about 46 µM. The settings on record: Potency: viability. The essentials: as §1
Experiment [7] in a line: Quantitative highthroughput screen to assess conditional lethalithy of P12 Ichikawa cells grown in RPMI1640 with dialyzed fetal bovine serum (RPMI+ds) (AID 1963880). Further: nearly all actives have a fitted effect of over 35% in size.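 On Viability: 100% = DMSO wells and 0% = empty wells on each plate.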 The settings on record: Potency: P12-Ichikawa viability. In short, it runs like this: as §1
A short description of experiment [8]: Quantitative highthroughput screen to assess conditional lethalithy of SEM cells grown in Human Plasma-Like Medium with dialyzed fetal bovine serum (HPLM+ds) (AID 1963882). Further: nearly all actives have a fitted effect of over 35% in size. On Viability: series mostly up to about 46 µM. The essentials:
as §1

Experiment [9] is described as follows: Quantitative highthroughput screen to assess conditional lethalithy of SEM cells grown in RPMI1640 with unreated serum (RPMI+s) (AID 1963883). Further: nearly all actives have a fitted effect of over 35% in size.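 On Viability: 100% = DMSO wells and 0% = empty wells without cells.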 In short, it runs like this: as §1
Experiment [10] is described as follows: Cellular viability qHTS for adrenocortical cancer (ACC) cell line SW-13 (AID 1963989). Further: nearly all actives have a fitted effect of over 65% in size.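 On activity (max response): cells grown in serum-free medium with ITS supplement; on the % scale 0 is the no-effect control and ±100 the full control effect.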 The settings on record: SW-13 ACC cells viability, CellTiter-Glo, 48 h; activity (max response): stronger effect = lower value. In short, it runs like this:
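IC50 and maximal-response values come from four-parameter logistic fits of titration data. SW-13 cells in serum-free medium received compounds (up to 46 uM final) for 48 h before CellTiter-Glo luminescence.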

Experiment [11] is described as follows: Quantitative highthroughput screen to assess conditional lethalithy of P12 Ichikawa cells grown in RPMI1640 with untreated serum (RPMI+s) (AID 1963881). Further: nearly all actives have a fitted effect of over 35% in size.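 On Viability: series mostly up to about 46 µM; 100% = DMSO wells and 0% = empty wells without cells.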 The settings on record: Potency: viability. In short, it runs like this: as §1
Experiment [12] is described as follows: Quantitative highthroughput screen to assess conditional lethalithy of SEM cells grown in RPMI1640 with dialyzed fetal bovine serum (RPMI+ds) (AID 1963884). Further: nearly all actives have a fitted effect of over 35% in size.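 On Viability: series mostly up to about 46 µM; 100% = DMSO control wells and 0% = empty wells without cells.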 In short, it runs like this: as §1
Experiment [13] is described as follows: Cellular viability qHTS for adrenocortical cancer (ACC) cell line NCI-H295R (AID 1963990). Further: nearly all actives have a fitted effect of over 60% in size. In short, it runs like this:
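Adrenocortical carcinoma cells, suspended at 300 000 cells/mL in serum-free DMEM plus ITS, rested overnight before pin transfer of compound. After two days' incubation, ATP-dependent luminescence was recorded and curve-fitted.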

The values below come from PubChem BioAssay (NCATS).

Molecules are shown by their SMILES. Values joined by “and” are separate entries in the source; they are usually repeats but may differ in a detail not shown here. Equal entries are not always repeated. Records with an inconclusive call do not appear. Some structures have more than one record in an assay (separate samples or runs), and their calls can disagree. Active and inactive are the calls of the source. The call rests on the fitted dose curve; in most records, active means well fitted curve in the direction sought with a large enough effect; inconclusive means small, poorly fitted or top-dose-only effect, or another doubt; inactive means no such curve, though single readings can be large; an effect the other way counts as inactive or inconclusive.
Potency means the concentration at half of the fitted maximal effect.

Regarding `Cn1cnc(=N)c2[nH]cnc21`, the Potency result in experiment [1] and in experiment [2] was “inactive” throughout. The Potency in experiment [3] was 7.43 µM (active); in [4], 6.62 µM (active); in experiment [5], 4.69 µM (active); in experiment [6], 7.43 µM (active); in [7], 7.43 µM (active); in experiment [8], 3.32 µM (active). In [9], the Potency was 2.35 µM (active). Also, in experiment [10], the activity (max response) was 5.87% (inactive).
As for `CC[C@@]1(O)C(=O)OCc2c1cc1n(c2=O)Cc2cc3cc(O)ccc3nc2-1`, the Potency in [1] was 0.0186 µM (active); in experiment [2], 0.0186 µM (active); in [3], 0.118 µM (active); in [5], 0.0833 µM (active); in experiment [6], 0.0332 µM (active); in experiment [7], 0.0296 µM (active). Moreover, the Potency in experiment [11] was 0.0296 µM (active); in [8], 0.0526 µM (active); in experiment [9] it was 0.0418 µM (active); in experiment [12], 0.0469 µM (active); in experiment [10], 0.224 µM (active).
`Cc1ccc(S(=O)(=O)N[C@@H](Cc2ccccc2)C(=O)CCl)cc1`: the Potency is 9.34 µM (active) in [1], 8.33 µM (active) in [2] and 22.4 µM (active) in [13]. In addition, the Potency entry in [3] and in experiment [4] was “inactive” in each case.
Take `COC(=O)[C@H](CCCN=C(N)N)NS(=O)(=O)c1ccc(C)cc1`: the Potency result in experiment [1], in experiment [2], in experiment [3], in experiment [4], in [6] and in experiment [11] was “inactive” each time. Moreover, in [13], the Potency entry was “inactive”. Besides, the activity (max response) in [10] is 6.08% (inactive).
`NC[C@H]1O[C@H](O[C@@H]2[C@@H](O)[C@@H](O[C@H]3O[C@H](CO)[C@@H](O)[C@H](N)[C@@H]3O)[C@H](N)C[C@@H]2N)[C@H](O)[C@@H](O)[C@H]1O`: the Potency in experiment [1] is 1.05 µM (active). In addition, the Potency result in experiment [2], in [3], in [4], in experiment [6], in [7] and in experiment [11] was “inactive” each time. Moreover, the Potency result in experiment [8], in experiment [9] and in [13] was “inactive” each time. For the same compound, the activity (max response) in experiment [10] is 12.9% (inactive).
On to `COc1cc(C(C)C)c2c(c1)S(=O)(=O)N(COc1cc(=O)n3cccc(OCCN4CCCCC4)c3n1)C2=O`, for which the Potency in experiment [1] was 20.9 µM (active); in experiment [2], 11.8 µM (active); in experiment [13] it was 17.8 µM (active). For the same compound, the Potency entry in [3], in [4], in experiment [6], in experiment [8], in experiment [9] and in experiment [12] was “inactive” each time.
`Cc1ccccc1C(=O)c1ccc(Nc2ccc(Br)cc2N)cc1Cl`: the Potency in experiment [1] is 11.8 µM (active) and 13 µM (active); in [2], 16.6 µM (active) and 18.4 µM (active); in experiment [4] it was 20.9 µM (active); in experiment [10], 31.6 µM (active); in [13], 31.6 µM (active). Besides, the Potency entry in experiment [3] is “inactive”.
Consider `NC(=O)c1ccc2nc(-c3ccc(Oc4ccc(Cl)cc4)cc3)[nH]c2c1`, for which the Potency in experiment [1] is 5.17 µM (active); in experiment [2] it was 2.95 µM (active) and 8.2 µM (active); in [10], 28.2 µM (active); in [13], 25.1 µM (active). Moreover, the Potency entry in experiment [3], in [4], in experiment [6] and in [7] was “inactive” throughout.
As to `OC(CCN1CCCCC1)(c1ccccc1)C1CC2C=CC1C2` (centres undefined), the Potency entry in experiment [1], in [3], in [4], in experiment [6], in experiment [7] and in experiment [11] was “inactive” each time. For the same compound, the Potency entry in experiment [9] and in experiment [13] was “inactive” each time. Besides, in experiment [2], the Potency entry is “inactive and 16.6 µM (active)”.
Regarding `COc1cc2nc(N3CCN(C(=O)C4CCCO4)CC3)nc(N)c2cc1OC` (centres undefined), the Potency entry in [1], in experiment [2], in [3], in [4], in experiment [6] and in experiment [7] was “inactive” in each case. The Potency entry in [11] and in experiment [9] was “inactive” each time. In addition, the activity (max response) in [10] is -21% (inactive).
As for `c1coc(CNc2ncnc3nc[nH]c23)c1`, the Potency entry in experiment [1], in experiment [3], in experiment [5], in [6], in experiment [7] and in experiment [11] was “inactive” each time. Also, the Potency entry in experiment [8], in [9] and in experiment [12] was “inactive” in each case. Also, the Potency in experiment [2] is 18.6 µM (active). In experiment [10], the activity (max response) is -0.681% (inactive).
Turning to `O=C(O)c1ccc(-c2c[nH]c3ncc(-c4ccccc4)cc23)cc1C1CCCC1`, the Potency is 1.18 µM (active) in [1]; 651 nM (active) and 2.35 µM (active) in experiment [2]; 6.62 µM (active) in [7]. The Potency entry in experiment [3], in experiment [4] and in experiment [13] was “inactive” throughout.
Take `O=C(c1ccc(OCCN2CCCCC2)cc1)c1c(-c2ccc(O)cc2)sc2cc(O)ccc12`: the Potency was 14.8 µM (active) and 16.4 µM (active) in experiment [1]; 13.3 µM (active) and 16.6 µM (active) and 10.3 µM (active) in experiment [2]; 20.6 µM (active) and 25.1 µM (active) in experiment [10]; 9.2 µM (active) and 31.6 µM (active) in [13]. In addition, the Potency entry in [3], in experiment [4] and in experiment [9] was “inactive” throughout.
For `Nc1cc(C(F)(F)F)c(-c2cc(N3CCOCC3)nc(N3CCOCC3)n2)cn1`, the Potency in [1] was 2.06 µM (active) and 1.86 µM (active); in [2] it was 1.46 µM (active) and 2.09 µM (active); in experiment [3] it was 1.87 µM (active); in experiment [4] it was 1.87 µM (active); in experiment [6], 1.32 µM (active); in experiment [7] it was 1.32 µM (active). In addition, the Potency in experiment [11] was 1.66 µM (active); in [9], 1.05 µM (active); in experiment [12], 0.833 µM (active); in experiment [13] it was 3.16 µM (active).
For `CN1c2cc(O)c(N=NC(N)=O)cc2CC1S(=O)(=O)O` (centres undefined), the Potency entry in experiment [1], in [2], in experiment [3], in experiment [4], in [6] and in [7] was “inactive” each time. Besides, the Potency result in [8], in experiment [9] and in experiment [13] was “inactive” throughout. In [10], the activity (max response) is 12.8% (inactive).
In the case of `Clc1ccc(C(Cn2ccnc2)OCc2c(Cl)cccc2Cl)c(Cl)c1` (centres undefined), the Potency in experiment [1] was 16.8 µM (active) and 8.33 µM (active); in experiment [2], 21.1 µM (active) and 8.33 µM (active); in experiment [13] it was 25.1 µM (active). For the same compound, the Potency result in [3], in experiment [4], in [6], in experiment [8], in [9] and in experiment [12] was “inactive” throughout.
